# Screens: PubChem, National Center for Advancing Translational Sciences (NCATS)
# TDP1 cell CPT – growth inhibition of DT40 Tdp1-/-;hTDP1 cells with camptothecin (screen for TDP1 inhibitors). hit rate 12% among 420,000. chicken DT40 Tdp1-/-;hTDP1 cells + 20 nM CPT, ATP luminescence, 48 h. Potency, µM (highest dose often 46.2 µM), most hits filed as inhibitors. AID 686979; note: nearly all actives have a fitted effect of over 55% in size
#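 Cell growth measured by CellTiter-Glo luminescence after a minimum 48 h, 37 C compound exposure with 20 nM CPT in Tdp1-knockout DT40 cells stably expressing hTDP1, seeded 400/well; qHTS titration format.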
# VP16 counter – counter-screen for ROR gamma inhibitors: Gal4-VP16 reporter | hit rate 3.5% among 310,000 | Drosophila S2 Gal4-VP16 UAS-luciferase, luminescence, 20 h | Potency, µM (series often up to 53.6 µM), most hits filed as inhibitors;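 note: Gal4-VP16 expression switched on by copper sulfate through the metallothionein promoter; nearly all actives have a fitted effect of over 50% in size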
# TDP1 cell noCPT – qHTS for Inhibitors of human tyrosyl-DNA phosphodiesterase 1 (TDP1): qHTS in cells in absence of CPT; DT40 Tdp1-/- hTDP1 cells, no CPT, ATP luminescence, 48 h; Potency, µM (doses to about 46.2 µM), actives largely listed as inhibitors; hit rate 15% among 420,000; AID 686978, 2013; note: nearly all actives have a fitted effect of over 55% in size
#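 A cellular qHTS used chicken DT40 cells lacking endogenous Tdp1 but carrying stably transfected human TDP1. Compounds were applied without camptothecin, and cell growth kinetics were judged by ATP-dependent luminescence after ≥48 hr.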
# RORg inh – inhibitors of mouse ROR gamma transcriptional activity | Drosophila S2 Gal4-RORgamma UAS-luciferase reporter, 20 h | Potency, µM (top dose mostly 53.6 µM), usual class: inhibitors | hit rate 5.4% among 310,000 | AID 2551; note: nearly all actives have a fitted effect of over 60% in size
# Target sequence (P51450 whole entry, looked up, the tested form may be a part): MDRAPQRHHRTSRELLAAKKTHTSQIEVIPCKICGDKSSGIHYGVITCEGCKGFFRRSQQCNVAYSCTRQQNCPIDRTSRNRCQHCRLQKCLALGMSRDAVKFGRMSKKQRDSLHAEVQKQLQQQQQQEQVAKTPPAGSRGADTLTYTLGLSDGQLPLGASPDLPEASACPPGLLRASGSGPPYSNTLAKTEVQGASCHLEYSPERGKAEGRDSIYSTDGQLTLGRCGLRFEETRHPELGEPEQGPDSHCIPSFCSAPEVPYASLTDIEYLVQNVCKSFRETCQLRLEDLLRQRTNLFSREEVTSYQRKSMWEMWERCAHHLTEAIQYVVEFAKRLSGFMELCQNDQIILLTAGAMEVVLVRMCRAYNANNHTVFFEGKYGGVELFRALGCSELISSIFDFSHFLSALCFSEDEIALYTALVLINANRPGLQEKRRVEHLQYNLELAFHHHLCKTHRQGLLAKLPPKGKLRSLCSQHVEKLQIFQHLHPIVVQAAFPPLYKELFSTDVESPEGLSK
#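 Stable Schneider cell line, Gal4 DNA-binding domain fused to ROR gamma, UAS-luciferase. Cmpd 1 hr RT → CuSO4 700 uM final → 20 hr RT → luciferase reagent 10 min → luminescence.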
# TDP1 inh – inhibitors of human tyrosyl-DNA phosphodiesterase TDP1; hit rate 0.28% among 350,000; Potency, µM (highest dose often 130 µM), most hits filed as inhibitors; AID 485290; recombinant TDP1, AlphaScreen DNA substrate cleavage; Q9NUW8; note: nearly all actives have a fitted effect of over 40% in size
#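 Signal: AlphaScreen proximity between streptavidin donor and anti-FITC acceptor beads on intact substrate. Reaction: Tdp1 1 nM, substrate 15 nM final, 5 min RT after 15 min compound preincubation.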
# Numbers stand for hits; n = inactive; u = inconclusive; x = no result given. The list is not random: actives were taken first. Their share in the collection is about 19%. Calls come from the whole dose curve; as a rule, active = well fitted curve in the direction sought with a large enough effect; inconclusive = small, poorly fitted or top-dose-only effect, or another doubt; inactive = no such curve, though single readings can be large; an effect the other way counts as inactive or inconclusive.
SMILES,TDP1 cell CPT,VP16 counter,TDP1 cell noCPT,RORg inh,TDP1 inh
O=C1c2ccccc2[C@@H]2Cc3csc[n+]3[C@H]12,3.66µM,x,5.17µM,x,x
CC(=O)Nc1cc(-c2ccc(C(=O)NC3CC3)cc2)cn2c(-c3cccc(C(C)=O)c3)cnc12,u,x,23µM,x,x
CC(=O)Oc1ccc(C2=Cc3ccc(OC(C)=O)cc3OC2C)cc1 (stereo unspecified),18.4µM,x,11.6µM,x,x
Cc1nc(SCC(=O)c2cc3ccccc3oc2=O)c(C#N)c(-c2cccs2)c1C(=O)Nc1ccccc1,21µM,n,u,n,n
CCn1ccnc1C(O)c1ccccc1OC (stereo unspecified),n,n,n,n,n
Oc1ccc(/C=C/c2ccc3cccc(O)c3n2)cc1Br,u,18µM,u,3.2µM,x
Cc1nn(-c2ccc(Cl)cc2Cl)c(=O)c2ccccc12,n,n,n,n,n
C/C(=N\NC(=O)c1c(Cl)c(C)nn1C)c1ccc(NC(=O)C2CCC2)cc1,0.65µM,n,0.37µM,n,n
COc1ccc(C(=O)Nc2ccccc2N2CCCCC2)cc1[N+](=O)[O-],u,n,u,n,n
COC(=O)CC1c2ccccc2S(=O)(=O)N1Cc1ccccc1 (stereo unspecified),n,n,n,n,n
O=C(/C=C/c1ccccn1)c1cc(Br)ccc1O,23.1µM,n,23.1µM,n,n
CC(C)(C)NC(=S)NC(=O)C12CC3CCC(CC(C3)C1)C2,u,4.5µM,u,2.8µM,n
COC(=O)c1ccc([C@H]2Nc3ccc(S(=O)(=O)Nc4ccc(C)cc4)cc3[C@H]3C=CC[C@H]32)cc1,13µM,x,15µM,x,x
COc1ccc(Nc2nc(NCCN3CCOCC3)nc(Nc3ccc(OC)cc3)n2)cc1,11µM,n,14µM,n,x
CCOC(=O)c1ccc(NC(=O)c2cccc(S(=O)(=O)N3c4ccccc4CC3C)c2)s1 (stereo unspecified),16.4µM,u,6.51µM,u,n
Cc1ccc(OCCn2c(=O)cnc3ccccc32)cc1,u,n,u,n,n
COc1ccc(CC(=O)Nc2ccc3nc(Nc4cccc(Cl)c4)cc(C)c3c2)cc1,6.5µM,x,5.8µM,x,n
O=C(NCCCO)/C(=C\c1ccco1)NC(=O)c1ccc(Br)o1,n,n,n,n,n
CC(=O)Nc1ccc(S(=O)(=O)N2CCN(C(=O)N3CCCC3)CC2)cc1,n,n,n,n,x
CCOc1ccc(N=C/C=C/c2ccccc2)c(O)c1,18µM,n,18µM,n,n
Cc1ccc(CNc2ccc(-c3nc(-c4ccccn4)no3)cc2[N+](=O)[O-])cc1,u,x,u,x,n
COc1ccc(CNc2nc(-c3ccoc3)nc3ccccc23)c(OC)c1,u,n,u,n,x
CCN(CC)CCOCCOC(=O)C(CC)(CC)c1ccccc1,u,n,u,n,n
CCn1c(/C=C/c2ccccc2[N+](=O)[O-])nc2ccccc2c1=O,u,n,u,n,n
Brc1ccc(-c2nnc3sc(CNCc4ccc5c(c4)OCO5)cn23)cc1,n,n,n,n,n
SMILES,TDP1 cell CPT,VP16 counter,TDP1 cell noCPT,RORg inh,TDP1 inh
CCc1cc(-c2n[nH]c(=S)n2C(C)c2ccccc2)cs1 (stereo unspecified),u,n,n,n,n
CCN(CC)C(=S)SCC(=O)Nc1nc(=O)c2ccccc2s1,u,11µM,n,u,n
CCCCOc1ccccc1C1C(C(=O)OC)=C(C)N(C)C(C)=C1C(=O)OC,u,n,23.1µM,u,n
CCc1nc(SCc2ccc(C(=O)OC)o2)c2c(=O)n(C)c(=O)n(C)c2n1,14.6µM,n,9.2µM,u,n
N#Cc1ccc(C(=O)Nc2ccc3c(c2)N(C2CCCC2)C(=O)c2ccccc2S3)cc1,23µM,x,18µM,x,n
CCc1ccc(CN(C)C(=O)c2cc(COc3ccc(-n4cncn4)cc3)on2)cc1,u,n,15µM,u,n
CCOC(=O)[C@]12CCCC=C1N(Cc1ccco1)C(=O)[C@H](CC(=O)NCCCN1CCCC1=O)C2,n,x,n,x,x
C#CCNC(=O)c1csc([C@@H]2O[C@H](CO)[C@@H](O)[C@H]2O)n1,16µM,x,u,x,x
CSc1ccccc1NC(=O)C1C2CCC(C2)C1C(=O)O (stereo unspecified),n,n,n,n,n
